As usually defined, the inhibition is the relative decrease from the control value, in per cent.

Calls of active or inactive are those of the source.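 The calls were made as follows, unless noted: active = visually confirmed hit in the image check and inhibition above 20%; inconclusive = visually confirmed hit but inhibition not above 20%; inactive = no visual hit in the image check.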

Nuclei count, inhibition of aggregation and inhibition data for 38 compounds are collected here from PubChem BioAssay.

The first test can be described thus: inhibitors of mutant huntingtin aggregation, primary screen, imaging, exon1htt(103Q)mCFP cells, high-content imaging (AID 483;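 active = visual image review flags a hit and inhibition of aggregation exceeds 20%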;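 also: compound exposure lasted 3 days before fixation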;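 as to Nuclei count: percent of the per-plate median nuclei count of sample wells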). Conditions: exon1htt(103Q)mCFP cell line, aggregate imaging, at 2 µM; inhibition of aggregation: stronger effect = higher value; nuclei count: measured here: cell count, toxicity.
Regarding `COc1ccc(C2SCC(=O)Nc3c2c(=O)[nH]n3C2CCCCCC2)cc1OC` (configuration not stated), the nuclei count was determined as 97.9% and the inhibition of aggregation was -0.4% (inactive).

Consider `Cc1cnn(C2CCN(C)CC2)c1N`, for which the nuclei count was 75.4% and the inhibition of aggregation is -22.3% (inactive).

`O=C1CC(N2CCC(n3c(=O)[nH]c4ccccc43)CC2)C(=O)N1c1ccc(F)cc1` (configuration not stated): the inhibition of aggregation is 6.3% (inactive) and the nuclei count was found to be 90.7%.

`CCNc1ccc(P(=S)(N(C)C)N(C)C)cc1`: the inhibition of aggregation was -8.4% (inactive) and the nuclei count worked out at 115%.

Regarding `c1ccc(C2NCc3ccccc3-n3cccc32)cc1` (configuration not stated), the nuclei count was 66.6% and the inhibition of aggregation is 22.5% (inactive).

For `CC(=O)Nc1ccc(OC(=O)c2ccccc2N)cc1`, the nuclei count came to 76.3% and the inhibition of aggregation is -8.5% (inactive).

For the compound `CCOCC(=O)NC1CCSC1=O` (configuration not stated), the nuclei count came out at 75.2% and the inhibition of aggregation is 17.7% (inactive).

As to `CN1CCN(c2nc3ccccc3c(=O)n2-c2ccccc2)CC1`, the inhibition of aggregation is -4.9% (inactive) and the nuclei count came to 70.3%.

For the compound `O=c1[nH]c(=O)n(CCc2ccc(F)cc2)c(O)c1C=NCCCn1ccnc1`, the nuclei count was 110% and the inhibition of aggregation was -7.2% (inactive).

Turning to `CCOc1c(P(=S)(N(C)C)N(C)C)c(C)nn1-c1ccccc1`, the nuclei count turned out to be 108% and the inhibition of aggregation was 4.6% (inactive).

As to `O=C(CN1C2CCC1CC(O)(c1cccnc1)C2)Nc1ccc2c(c1)OCO2` (configuration not stated), the nuclei count was determined as 104% and the inhibition of aggregation was -3.4% (inactive).

`CCN1CCN(C(=O)COc2cc(=O)n(CC)c3ccccc23)CC1`: the inhibition of aggregation was -14.7% (inactive) and the nuclei count stood at 99.2%.

As to `O=C(O)C1(c2ccc(Cl)cc2)CCC1`, the nuclei count amounted to 104% and the inhibition of aggregation is 1.5% (inactive).

As for `Cc1cccc(C2=NCC(=O)N(CC(=O)NCc3ccco3)c3sc4c(c32)CCCC4)c1`, the nuclei count was 92.1% and the inhibition of aggregation was 13.6% (inactive).

Turning to `CP(C)(=O)CCC(=O)O`, the nuclei count was 99.6% and the inhibition of aggregation was -5.3% (inactive).

For `CN(C)CCc1nc2ccccc2c(=O)n1-c1ccccc1`, the inhibition of aggregation is 16.8% (inactive) and the nuclei count was determined as 96.8%.

Take `CCC(=NCC1CCCO1)c1c(O)n(Cc2ccccc2)c(=O)[nH]c1=O` (configuration not stated): the inhibition of aggregation was 6.5% (inactive) and the nuclei count was found to be 97.1%.

Turning to `CCCCCCOc1ccc(CN2CCN(C)CC2)cc1`, the inhibition of aggregation was 2.1% (inactive) and the nuclei count worked out at 107%.

Turning to `CCOC(=O)C1SC2(C(F)F)CC1(O)c1c(c(OC)c3occc3c1OC)O2` (configuration not stated), the nuclei count was 98.5% and the inhibition of aggregation was 13% (inactive).

As for `Cc1ccc(C(=O)C2CN3CCC2CC3)cc1` (configuration not stated), the inhibition of aggregation is -13.1% (inactive) and the nuclei count was found to be 103%.

For the compound `C=CCn1c(O)c(C(C)=NCCCO)c(=O)[nH]c1=O`, the nuclei count came out at 108% and the inhibition of aggregation was -3.2% (inactive).

In the case of `CC1CCC(C(=O)NC(C(=O)N2CCC3(CC2)OCCO3)C(C)C)CC1` (configuration not stated), the inhibition of aggregation was 0.1% (inactive) and the nuclei count is 97.2%.

Consider `CCCCNC(=O)c1c(N)n(CCCOC)c2nc3ccccc3nc12`, for which the inhibition of aggregation was 16.7% (inactive) and the nuclei count stood at 95%.

For `O=C1CC(c2ccccc2)CC(O)=C1C=NCCN1CCN(C(=O)Cc2ccccc2)CC1` (configuration not stated), the nuclei count is 92.1% and the inhibition of aggregation was 8.6% (inactive).

As for `O=C(c1ccncc1)C12CN3CN(CN(C3)C1)C2`, the nuclei count amounted to 104% and the inhibition of aggregation is 15.7% (inactive).

As to `CCOc1ccc(-n2c(O)c(C=NCCN(CC)CC)c(=O)[nH]c2=O)cc1`, the inhibition of aggregation was -1.7% (inactive) and the nuclei count is 89.3%.

On to `COc1ccc(OC)c(N2C(=O)NC(=O)C(CCc3ccncc3)(CCc3ccncc3)C2=O)c1`, for which the inhibition of aggregation was -24.7% (inactive) and the nuclei count is 107%.

On to `CC(C)OCCCNC(=O)c1c(N)n(CC2CCCO2)c2nc3ccccc3nc12` (configuration not stated), for which the inhibition of aggregation was -14.6% (inactive) and the nuclei count came out at 75%.

With `COc1ccccc1N1CCN(Cc2c(F)cccc2F)CC1`, the inhibition of aggregation is 13.8% (inactive) and the nuclei count amounted to 98.7%.

As to `O=C(c1ccc2nc(-c3ccco3)c(-c3ccco3)nc2c1)N1CCC2(CC1)OCCO2`, the nuclei count came to 93.5% and the inhibition of aggregation was -4.6% (inactive).

As to `CC(=NCCCO)c1c(O)n(Cc2ccccc2)c(=O)[nH]c1=O`, the inhibition of aggregation was -15.8% (inactive) and the nuclei count stood at 113%.

As for `CCN1c2nc3ccccn3c(=O)c2CC2(C(=O)N(C)C(=O)N(C)C2=O)C1C` (configuration not stated), the inhibition of aggregation was -17.6% (inactive) and the nuclei count came to 104%.

For `Cc1cccc(-n2c(O)c(C=NCCCN3CCOCC3)c(=O)[nH]c2=O)c1C`, the inhibition of aggregation was 9.8% (inactive) and the nuclei count came to 96.5%.

In the case of `CCCCn1c(O)c(C(CC)=Nc2cccc(C(=O)O)c2)c(=O)[nH]c1=O`, the inhibition of aggregation is 9.5% (inactive) and the nuclei count came out at 86.6%.

Regarding `O=C(c1cccs1)C1CN2CCC1CC2` (configuration not stated), the inhibition of aggregation was 1.5% (inactive) and the nuclei count stood at 75.5%.

`COc1ccc(CCn2c(O)c(C=NCc3cccnc3)c(=O)[nH]c2=O)cc1OC`: the nuclei count came out at 111% and the inhibition of aggregation was -17.3% (inactive).

On to `O=C(C(Cc1ccccc1)NS(=O)(=O)c1ccc(F)cc1)N1CCC2(CC1)OCCO2` (configuration not stated), for which the nuclei count was determined as 99.8% and the inhibition of aggregation was -7% (inactive).

As to `O=C(NCc1ccccn1)c1ccccc1Cl`, the inhibition of aggregation was 2.9% (inactive) and the nuclei count worked out at 111%.

A short description of another test: inhibitors of E-selectin induction by TNFa, primary screen, imaging, HUVEC, immunofluorescence, MLSMR starter and 10KST1 sets (AID 487).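 As to Nuclei count: 100% = median nuclei count of all wells on the same plate.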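 As to inhibition: signal is fraction of cell area covered by stained E-selectin grains.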 Conditions: HUVEC TNFalpha-induced E-selectin immunofluorescence imaging, at 2 µM; inhibition: stronger effect = higher value; nuclei count: measured here: cell number, toxicity.
As to `COc1ccc(C2SCC(=O)Nc3c2c(=O)[nH]n3C2CCCCCC2)cc1OC` (configuration not stated), the inhibition is -11.5% (inactive) and the nuclei count was 109%.

On to `Cc1cnn(C2CCN(C)CC2)c1N`, for which the nuclei count was determined as 110% and the inhibition was 0.5% (inactive).

Consider `O=C1CC(N2CCC(n3c(=O)[nH]c4ccccc43)CC2)C(=O)N1c1ccc(F)cc1` (configuration not stated), for which the inhibition was -52.5% (inactive) and the nuclei count was found to be 93.7%.

`CCNc1ccc(P(=S)(N(C)C)N(C)C)cc1`: the nuclei count is 153% and the inhibition was -422% (inactive).

For the compound `c1ccc(C2NCc3ccccc3-n3cccc32)cc1` (configuration not stated), the inhibition is -10.1% (inactive) and the nuclei count worked out at 93.5%.

With `CC(=O)Nc1ccc(OC(=O)c2ccccc2N)cc1`, the nuclei count came to 111% and the inhibition is -96.3% (inactive).

Regarding `CCOCC(=O)NC1CCSC1=O` (configuration not stated), the inhibition was 10.8% (inactive) and the nuclei count stood at 95.3%.

On to `CN1CCN(c2nc3ccccc3c(=O)n2-c2ccccc2)CC1`, for which the inhibition was -3.5% (inactive) and the nuclei count came to 102%.

`O=c1[nH]c(=O)n(CCc2ccc(F)cc2)c(O)c1C=NCCCn1ccnc1`: the nuclei count worked out at 102% and the inhibition is 2.2% (inactive).

As to `CCOc1c(P(=S)(N(C)C)N(C)C)c(C)nn1-c1ccccc1`, the inhibition was -3.3% (inactive) and the nuclei count is 112%.

As to `O=C(CN1C2CCC1CC(O)(c1cccnc1)C2)Nc1ccc2c(c1)OCO2` (configuration not stated), the inhibition is -176% (inactive) and the nuclei count is 115%.

Consider `CCN1CCN(C(=O)COc2cc(=O)n(CC)c3ccccc23)CC1`, for which the nuclei count turned out to be 115% and the inhibition is -7.3% (inactive).

For `O=C(O)C1(c2ccc(Cl)cc2)CCC1`, the inhibition was -422% (inactive) and the nuclei count is 158%.

For the compound `Cc1cccc(C2=NCC(=O)N(CC(=O)NCc3ccco3)c3sc4c(c32)CCCC4)c1`, the nuclei count turned out to be 87.3% and the inhibition is -48.4% (inactive).

Take `CP(C)(=O)CCC(=O)O`: the nuclei count turned out to be 118% and the inhibition is -100% (inactive).

For the compound `CN(C)CCc1nc2ccccc2c(=O)n1-c1ccccc1`, the inhibition was -21% (inactive) and the nuclei count turned out to be 124%.

Turning to `CCC(=NCC1CCCO1)c1c(O)n(Cc2ccccc2)c(=O)[nH]c1=O` (configuration not stated), the nuclei count was 120% and the inhibition was -57.1% (inactive).

Consider `CCCCCCOc1ccc(CN2CCN(C)CC2)cc1`, for which the nuclei count was found to be 128% and the inhibition is -127% (inactive).

With `CCOC(=O)C1SC2(C(F)F)CC1(O)c1c(c(OC)c3occc3c1OC)O2` (configuration not stated), the nuclei count was found to be 105% and the inhibition was 52.9% (inactive).

On to `Cc1ccc(C(=O)C2CN3CCC2CC3)cc1` (configuration not stated), for which the inhibition is -84.2% (inactive) and the nuclei count is 111%.

As for `C=CCn1c(O)c(C(C)=NCCCO)c(=O)[nH]c1=O`, the inhibition is -110% (inactive) and the nuclei count was 156%.

Consider `CC1CCC(C(=O)NC(C(=O)N2CCC3(CC2)OCCO3)C(C)C)CC1` (configuration not stated), for which the nuclei count amounted to 88% and the inhibition was 1.3% (inactive).

On to `CCCCNC(=O)c1c(N)n(CCCOC)c2nc3ccccc3nc12`, for which the nuclei count came out at 111% and the inhibition is 0.8% (inactive).

As for `O=C1CC(c2ccccc2)CC(O)=C1C=NCCN1CCN(C(=O)Cc2ccccc2)CC1` (configuration not stated), the inhibition is -82.2% (inactive) and the nuclei count was 115%.

Regarding `O=C(c1ccncc1)C12CN3CN(CN(C3)C1)C2`, the inhibition was -155% (inactive) and the nuclei count is 98.1%.

As to `CCOc1ccc(-n2c(O)c(C=NCCN(CC)CC)c(=O)[nH]c2=O)cc1`, the inhibition is -87.3% (inactive) and the nuclei count was 125%.

On to `COc1ccc(OC)c(N2C(=O)NC(=O)C(CCc3ccncc3)(CCc3ccncc3)C2=O)c1`, for which the nuclei count stood at 115% and the inhibition was -73% (inactive).

Turning to `CC(C)OCCCNC(=O)c1c(N)n(CC2CCCO2)c2nc3ccccc3nc12` (configuration not stated), the nuclei count is 196% and the inhibition was -83% (inactive).

With `COc1ccccc1N1CCN(Cc2c(F)cccc2F)CC1`, the nuclei count stood at 118% and the inhibition is -26.3% (inactive).

For `O=C(c1ccc2nc(-c3ccco3)c(-c3ccco3)nc2c1)N1CCC2(CC1)OCCO2`, the inhibition is 9% (inactive) and the nuclei count came to 105%.

For `CC(=NCCCO)c1c(O)n(Cc2ccccc2)c(=O)[nH]c1=O`, the nuclei count was determined as 130% and the inhibition is -197% (inactive).

As to `CCN1c2nc3ccccn3c(=O)c2CC2(C(=O)N(C)C(=O)N(C)C2=O)C1C` (configuration not stated), the inhibition was -34% (inactive) and the nuclei count came to 114%.

With `Cc1cccc(-n2c(O)c(C=NCCCN3CCOCC3)c(=O)[nH]c2=O)c1C`, the inhibition is 26.7% (inactive) and the nuclei count was determined as 102%.

In the case of `CCCCn1c(O)c(C(CC)=Nc2cccc(C(=O)O)c2)c(=O)[nH]c1=O`, the inhibition is -25.6% (inactive) and the nuclei count was 105%.

Regarding `O=C(c1cccs1)C1CN2CCC1CC2` (configuration not stated), the inhibition was 7.9% (inactive) and the nuclei count was 110%.

For the compound `COc1ccc(CCn2c(O)c(C=NCc3cccnc3)c(=O)[nH]c2=O)cc1OC`, the inhibition was 72.3% (active) and the nuclei count was determined as 90.2%.

In the case of `O=C(C(Cc1ccccc1)NS(=O)(=O)c1ccc(F)cc1)N1CCC2(CC1)OCCO2` (configuration not stated), the nuclei count was found to be 122% and the inhibition was -43.8% (inactive).

As for `O=C(NCc1ccccn1)c1ccccc1Cl`, the nuclei count came to 92.5% and the inhibition was -26.1% (inactive).
